Inconclusive results are not listed. Unmarked numbers belong to inactive results. Calls follow the shape of the dose curve; as a rule, active = well fitted curve in the direction sought with a large enough effect; inconclusive = small, poorly fitted or top-dose-only effect, or another doubt; inactive = no such curve, though single readings can be large; an effect the other way counts as inactive or inconclusive.
Assay: qHTS of pediatric cancer cell lines to identify multiple opportunities for drug repurposing: Primary screen for OHS-50 cells (AID 1347103);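 also: plate controls were DMSO neutral control for no effect and bortezomib positive control for full effect; nearly all actives have a fitted effect of over 40% in size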
Settings: OHS-50 osteosarcoma viability, CellTiter-Glo luminescence, 48 h; series mostly up to 57.3 µM; activity change, negative = cytotoxic: at the top concentration
Outline: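 Cells (500-1,000/well) rested 5 h, then received compounds for 48 h; metabolically active cells were measured by CellTiter-Glo luminescence. Final concentrations spanned up to 46 µM (MIPE, 11-point) or 0.59 nM-46 µM (NPC, 8-point) in primary screens, 11-point in follow-ups.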

SMILES	activity change, negative = cytotoxic
O=C(O)Cn1cnnn1	3.88%
COc1cc(OC)nc(O[C@H](C(=O)O)C(OC)(c2ccccc2)c2ccccc2)n1	46.9%
CCCCCCCCCCCCCCCCCCN(C)C	-4.35%
C=C(C)C(=O)OCC(O)CO (stereo unspecified)	-4.3%
CNC(=O)c1c(I)c(NC(C)=O)c(I)c(C(=O)O)c1I	16.2%
Cc1nc([N+](=O)[O-])cn1-c1ccc([N+](=O)[O-])cc1	13.1%
O=C(CCCCCCCCC#CI)Oc1ccccc1	-3.83%
C=CC[N+]1([C@H]2C[C@H]3[C@@H]4CC[C@H]5C[C@H](OC(C)=O)[C@@H](N6CCCCC6)C[C@]5(C)[C@H]4CC[C@]3(C)[C@H]2OC(=O)CC)CCCCC1	19.4%
CO/N=C(/C(=O)N[C@@H]1C(=O)N2C(C(=O)[O-])=C(C[n+]3ccn4ncccc43)CS[C@H]12)c1nsc(N)n1	16%
C/C(=N\O)[C@@H](C)NCC(C)(C)CN[C@H](C)/C(C)=N/O	-1.05%
CNC[C@H](O)[C@@H](O)[C@H](O)[C@H](O)CO	-2.19%
COc1ccc(CCC(C)=O)cc1	-3.16%
Cc1ccccc1C(=O)N1CC/C(=N\OS(=O)(=O)O)c2ccc(Cl)cc21	8.38%
CCn1ccc(NS(=O)(=O)c2ccc(N)cc2)nc1=O	19.5%
O=C(O)/C=C(\CC(=O)O)C(=O)O	15.1%
[O-][n+]1cccc(/C(Cl)=N/OC[C@@H](O)CN2CCCCC2)c1	11.9%
CC1CC(=O)NN=C1c1ccc(NCC(C)(C)NCC(O)COc2cc(Cl)ccc2C#N)cc1 (stereo unspecified)	-7.25%

Assay: qHTS of pediatric cancer cell lines to identify multiple opportunities for drug repurposing: Primary screen for RD cells (AID 1347104);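 also: plate controls were DMSO for no effect and bortezomib for full effect; nearly all actives have a fitted effect of over 55% in size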
Settings: RD rhabdomyosarcoma viability, CellTiter-Glo luminescence, 48 h; series mostly up to 46 µM; activity change, negative = cytotoxic: at the top concentration
Outline: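 Primary screen of approved and investigational compounds on cells in growth media at 37 degrees C, 5% CO2. MIPE set at 11-point and NPC set at 8-point dilutions; viability scored by ATP-based luminescence at 48 hours.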

SMILES	activity change, negative = cytotoxic
Cn1c(=O)c2c(ncn2CC(=O)O)n(C)c1=O	17.4%
O=[N+]([O-])c1nccn1CO[C@@H](CO)[C@H](O)CO	-1.8%
CC(=O)OCC(=O)Nc1cc(C#N)cc(NC(=O)COC(C)=O)c1Cl	8.66%
CC1(C)O[C@@H]2C[C@H]3[C@@H]4C[C@H](F)C5=CC(=O)C=C[C@]5(C)[C@@]4(F)[C@@H](O)C[C@]3(C)[C@]2(C(=O)CO)O1	-0.98%
CCCC(=O)Nc1ccc(O)c(C(C)=O)c1	17.9%
O=[N+]([O-])c1cncn1CCN1CCOCC1	16.5%
CCOc1ncc(F)c(=O)[nH]1	11.3%
CCc1cc(S(=O)(=O)O)c2cc(C(C)C)cccc1-2	2.52%
Cc1ccccc1N1CCN(CCc2nnc3n2CCCC3)CC1	2.79%
CN1C(=O)c2ccccc2C1=O	9.31% [at 92.7 µM]
Nc1nnnn1-c1ccccc1	-4.58%
CCOC(=O)c1ccc(NC(=O)CN2CCCCC2)cc1	6.22%
Brc1ccccc1-c1ccccc1	23.5% [at 92.7 µM]
CCNC(=O)NCCCOc1cccc(CN2CCCCC2)c1	-5.97%
CO/N=C(/C(=O)N[C@@H]1C(=O)N2C(C(=O)OCOC(=O)C(C)(C)C)=C(C)CS[C@H]12)c1csc(N)n1	9.32%
Cc1c(N)cccc1C(F)(F)F	16.1%
OC[C@]1(O)OC[C@@H](O)[C@H](O)[C@@H]1O	10%
COC(=O)c1cc(Cl)ccc1OC	4.99%
CCCc1ncc(C(=O)O)s1	7.86%
CCOc1ccc(NS(=O)(=O)c2ccc(N)cc2)nn1	11.9%
CCCc1c2oc(C(=O)O)cc(=O)c2cc2c(=O)cc(C(=O)O)n(CC)c12	13.9%
O=C(O)Cn1cnnn1	16.3%
COc1cc(OC)nc(O[C@H](C(=O)O)C(OC)(c2ccccc2)c2ccccc2)n1	9.4%
CCCCCCCCCCCCCCCCCCN(C)C	3.24%
C=C(C)C(=O)OCC(O)CO (stereo unspecified)	-3.69%
CNC(=O)c1c(I)c(NC(C)=O)c(I)c(C(=O)O)c1I	10.5%
Cc1nc([N+](=O)[O-])cn1-c1ccc([N+](=O)[O-])cc1	1.14%
O=C(CCCCCCCCC#CI)Oc1ccccc1	-5.93%
C=CC[N+]1([C@H]2C[C@H]3[C@@H]4CC[C@H]5C[C@H](OC(C)=O)[C@@H](N6CCCCC6)C[C@]5(C)[C@H]4CC[C@]3(C)[C@H]2OC(=O)CC)CCCCC1	2.05%

— PubChem BioAssay (NCATS)
